Results reported in paper PMC7862700, “An all-to-all approach to the identification of sequence-specific readers for epigenetic DNA modifications on cytosine”.

The sequences below were run against SPIB (Homo sapiens, UniProt Q01892 1-262) (assay: DAPPL (digital affinity profiling via proximity ligation, sequencing); 10 mM Tris-HCl pH 7.5, 50 mM NaCl, 1 mM DTT, 4% glycerol, room temperature, 30 min; GST-TFs on glutathione beads, 16-mer random dsDNA library, 0.1% formaldehyde crosslink after washing; high values mean tight binding). Conditions: protein: recombinant; tags: N-terminal GST; dsDNA, one strand shown.
Summary of the method: (§1)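 Binding signal is defined as a hexamer's read frequency for one factor over its frequency for the tag-only sample. To obtain reads, GST-fused human transcription factors were expressed in yeast, captured on glutathione beads, barcoded with DNA and pooled with that sample. Pools met 200 nmole of a 16-mer random double-stranded DNA library in Tris/NaCl/DTT/glycerol buffer for 30 min at room temperature before washing, 0.1% formaldehyde crosslinking, proximity ligation (BsaI/T4 ligase, 1 h, 37 °C), PCR and Illumina NextSeq500 sequencing.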

Sequence of SPIB (Q01892 whole entry, the tested form may be a part): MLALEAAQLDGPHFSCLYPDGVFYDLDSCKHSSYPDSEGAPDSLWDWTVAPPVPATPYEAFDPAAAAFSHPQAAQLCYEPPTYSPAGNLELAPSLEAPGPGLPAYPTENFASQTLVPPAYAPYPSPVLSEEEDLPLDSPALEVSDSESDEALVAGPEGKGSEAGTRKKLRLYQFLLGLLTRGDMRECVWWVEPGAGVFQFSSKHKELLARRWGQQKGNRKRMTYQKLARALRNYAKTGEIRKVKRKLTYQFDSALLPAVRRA

Row | Sequence | binding signal
1 | TCTTCT | 1.19 fold enrichment (6-mer frequency, TF over GST control)
2 | AATCCT | 1.38 fold enrichment (6-mer frequency, TF over GST control)
3 | CCCCCT | 1.24 fold enrichment (6-mer frequency, TF over GST control)
4 | ACATCC | 2.69 fold enrichment (6-mer frequency, TF over GST control)
5 | TTTTGT | 1.37 fold enrichment (6-mer frequency, TF over GST control)
6 | ACATAA | 1.1 fold enrichment (6-mer frequency, TF over GST control)
7 | TTCTCG | 1.46 fold enrichment (6-mer frequency, TF over GST control)
8 | AAATCT | 1.29 fold enrichment (6-mer frequency, TF over GST control)
9 | TTCTCC | 1.61 fold enrichment (6-mer frequency, TF over GST control)
10 | CTTGCG | 1.4 fold enrichment (6-mer frequency, TF over GST control)
11 | ACGTTC | 1.37 fold enrichment (6-mer frequency, TF over GST control)
12 | AATTAA | 1.21 fold enrichment (6-mer frequency, TF over GST control)
13 | GTTCCT | 1.84 fold enrichment (6-mer frequency, TF over GST control)
14 | ACTTAT | 1.38 fold enrichment (6-mer frequency, TF over GST control)
15 | AATTTA | 1.4 fold enrichment (6-mer frequency, TF over GST control)
16 | CACGAT | 1.32 fold enrichment (6-mer frequency, TF over GST control)
17 | CTCTCT | 1.56 fold enrichment (6-mer frequency, TF over GST control)
18 | GCCTAC | 1.21 fold enrichment (6-mer frequency, TF over GST control)
19 | GCCTCG | 1.19 fold enrichment (6-mer frequency, TF over GST control)
20 | AACTAG | 1.07 fold enrichment (6-mer frequency, TF over GST control)

Each sequence was assayed against T1, ELK3 (Homo sapiens, UniProt P41970 1-407) in the same assay as above. Conditions: protein: recombinant; tags: N-terminal GST; dsDNA, one strand shown.
T1 sequence: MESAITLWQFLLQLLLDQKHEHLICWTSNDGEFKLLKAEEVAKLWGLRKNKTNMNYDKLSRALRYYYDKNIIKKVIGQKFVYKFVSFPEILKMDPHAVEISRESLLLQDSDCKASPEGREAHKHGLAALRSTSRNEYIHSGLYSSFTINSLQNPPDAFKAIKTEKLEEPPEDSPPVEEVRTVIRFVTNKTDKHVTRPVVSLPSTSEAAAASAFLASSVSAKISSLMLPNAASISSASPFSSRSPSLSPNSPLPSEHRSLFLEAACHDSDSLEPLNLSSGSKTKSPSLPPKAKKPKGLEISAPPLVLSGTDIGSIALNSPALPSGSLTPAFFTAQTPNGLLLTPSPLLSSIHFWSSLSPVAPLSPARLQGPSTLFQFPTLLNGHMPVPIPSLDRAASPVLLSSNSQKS
Summary of the method: as §1

Row | Sequence | binding signal
21 | TTTTCC | 1.82 fold enrichment (6-mer frequency, TF over GST control)
22 | CGATTA | 1.19 fold enrichment (6-mer frequency, TF over GST control)
23 | TATTTT | 1.36 fold enrichment (6-mer frequency, TF over GST control)
24 | TCCTCG | 1.49 fold enrichment (6-mer frequency, TF over GST control)
25 | GTTGCT | 1.25 fold enrichment (6-mer frequency, TF over GST control)
26 | TCCGCC | 1.86 fold enrichment (6-mer frequency, TF over GST control)
27 | TCTCTG | 1.52 fold enrichment (6-mer frequency, TF over GST control)
28 | TTTAAC | 1.21 fold enrichment (6-mer frequency, TF over GST control)
29 | ATTGCA | 1.24 fold enrichment (6-mer frequency, TF over GST control)
30 | ACGTCT | 1.18 fold enrichment (6-mer frequency, TF over GST control)
31 | TCTACT | 1.28 fold enrichment (6-mer frequency, TF over GST control)
32 | TCATCC | 1.43 fold enrichment (6-mer frequency, TF over GST control)
33 | TATCGA | 1.34 fold enrichment (6-mer frequency, TF over GST control)
34 | CTACTC | 1.46 fold enrichment (6-mer frequency, TF over GST control)
35 | AATTAC | 1.24 fold enrichment (6-mer frequency, TF over GST control)
36 | TCTGGC | 1.18 fold enrichment (6-mer frequency, TF over GST control)
37 | CCCGAC | 1.43 fold enrichment (6-mer frequency, TF over GST control)
38 | CAAGAT | 1.14 fold enrichment (6-mer frequency, TF over GST control)
39 | TTAGCA | 1.17 fold enrichment (6-mer frequency, TF over GST control)
40 | CATTTG | 1.2 fold enrichment (6-mer frequency, TF over GST control)
41 | TCTTCT | 1.25 fold enrichment (6-mer frequency, TF over GST control)
42 | AATCCT | 1.46 fold enrichment (6-mer frequency, TF over GST control)
43 | CCCCCT | 1.32 fold enrichment (6-mer frequency, TF over GST control)
44 | ACATCC | 2.98 fold enrichment (6-mer frequency, TF over GST control)
45 | TTTTGT | 1.27 fold enrichment (6-mer frequency, TF over GST control)
46 | ACATAA | 1.11 fold enrichment (6-mer frequency, TF over GST control)
47 | TTCTCG | 1.44 fold enrichment (6-mer frequency, TF over GST control)
48 | AAATCT | 1.22 fold enrichment (6-mer frequency, TF over GST control)
49 | TTCTCC | 1.6 fold enrichment (6-mer frequency, TF over GST control)
50 | CTTGCG | 1.44 fold enrichment (6-mer frequency, TF over GST control)
